Inconclusive results are not listed. Calls of active or inactive are those of the source. Unless noted, the call rests on the fitted dose curve; in most records, active means well fitted curve in the direction sought with a large enough effect in the repeat runs; inconclusive means weak or mixed curves; inactive means no such curve, though single readings can be large; an effect the other way counts as inactive or inconclusive.
Tests used:
[1] = target: Nuclear receptor subfamily 1 group I member 3 (Homo sapiens) (UniProt Q14994); assay: qHTS assay to identify small molecule antagonists of the constitutive androstane receptor (CAR) signaling pathway (AID 1224838);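 further: HepG2 cells stably expressing hCAR with CYP2B6 luciferase reporter stimulated by CITCO; nearly all actives have a fitted effect of over 40% in size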
Sequence of Nuclear receptor subfamily 1 group I member 3 (Homo sapiens) (Q14994 whole entry, looked up): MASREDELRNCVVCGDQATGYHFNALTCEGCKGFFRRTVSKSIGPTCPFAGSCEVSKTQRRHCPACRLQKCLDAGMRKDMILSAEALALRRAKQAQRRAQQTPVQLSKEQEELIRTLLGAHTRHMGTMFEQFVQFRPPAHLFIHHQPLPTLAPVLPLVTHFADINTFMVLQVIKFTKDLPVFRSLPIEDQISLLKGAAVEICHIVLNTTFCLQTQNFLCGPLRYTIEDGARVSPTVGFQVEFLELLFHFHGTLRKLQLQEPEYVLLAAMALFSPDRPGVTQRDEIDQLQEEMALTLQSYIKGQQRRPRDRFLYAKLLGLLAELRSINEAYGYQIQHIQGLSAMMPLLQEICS
How it was run: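 Quantitative HTS in double-stable HepG2-CYP2B6-hCAR cells. After 4 h plating, cells get compound (15 concentrations) and CITCO at 50 nM final, incubate 24 h at 37 C, then ONE-Glo luminescence is read.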

[2] = A CellTox Green Cytotoxicity Assay to monitor cytotoxicity in HEK293 cells - 0 hour (AID 1224869); further: nearly all actives have a fitted effect of over 50% in size; further: potency means the concentration at half of the fitted maximal effect
How it was run: (§1)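 Each value comes from one timepoint of a single continuous run in which HEK293 cells with CellTox Green were exposed to compound for up to 40 h at 37 C, dye fluorescence rising with cell death.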

[3] = qHTS RealTime-Glo MT Cell Viability Assay in HepG2 cells - 40 hour (AID 1224870); further: nearly all actives have a fitted effect of over 50% in size
How it was run: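 HepG2 cells mixed with RealTime-Glo MT reagents (NanoLuc plus cell-permeant prosubstrate) were seeded at 600 cells/well, incubated 5 h at 37 C/5% CO2, then pinned with compounds in DMSO; nonlytic luminescence tracked viability during 40 h treatment.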

[4] = A CellTox Green Cytotoxicity Assay to monitor cytotoxicity in HEK293 cells - 40 hour (AID 1224871); further: nearly all actives have a fitted effect of over 45% in size; further: potency means the concentration at half of the fitted maximal effect
How it was run: as §1

[5] = A CellTox Green Cytotoxicity Assay to monitor cytotoxicity in HepG2 cells - 16 hour (AID 1224876); further: nearly all actives have a fitted effect of over 45% in size; further: potency means the concentration at half of the fitted maximal effect
How it was run: (§2)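 Continuous culture of HepG2 cells with a membrane-impermeant DNA dye; rising fluorescence marks dead cells. Compound exposure lasted up to 40 h at 37 C, with reads every 8 h from 0 h.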

[6] = qHTS RealTime-Glo MT Cell Viability Assay in HepG2 cells - 32 hour (AID 1224877); further: nearly all actives have a fitted effect of over 55% in size
How it was run: (§3)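 qHTS, HepG2, 600 cells/well, RealTime-Glo (NanoLuc + prosubstrate) added with cells; 5 h preincubation; DMSO compound addition; 37 C; luminescence at 0/8/16/24/32/40 h.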

[7] = qHTS RealTime-Glo MT Cell Viability Assay in HEK293 cells - 0 hour (AID 1224880); further: top concentration of the series differs between compounds; nearly all actives have a fitted effect of over 45% in size
How it was run: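 qHTS format; HEK293 cells with NanoLuc/prosubstrate reagent, 37 C/5% CO2 for 5 h pre-dosing; compounds 23 nL in DMSO; luminescence at each time point reflects viable cells.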

[8] = A CellTox Green Cytotoxicity Assay to monitor cytotoxicity in HEK293 cells - 16 hour (AID 1224888); further: nearly all actives have a fitted effect of over 35% in size; further: potency means the concentration at half of the fitted maximal effect
How it was run: as §1

[9] = qHTS RealTime-Glo MT Cell Viability Assay in HepG2 cells - 0 hour (AID 1224889); further: nearly all actives have a fitted effect of over 50% in size; further: potency means the concentration at half of the fitted maximal effect
How it was run: as §3

[10] = A CellTox Green Cytotoxicity Assay to monitor cytotoxicity in HepG2 cells - 8 hour (AID 1224890); further: nearly all actives have a fitted effect of over 45% in size; further: potency means the concentration at half of the fitted maximal effect
How it was run: as §2

[11] = qHTS assay to identify small molecule antagonists of the estrogen receptor alpha (ER-alpha) signaling pathway using the BG1 cell line in the presence of 0.1 nM 17-beta-estradiol - cell viability counter screen (AID 1259241); further: nearly all actives have a fitted effect of over 40% in size
How it was run: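 Estradiol-stimulated (0.1 nM) VM7Luc4E2 cells exposed to compounds 22 hr; viability measured by fluorescence of cleaved CellTiter-Fluor substrate after 30 min.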

[12] = qHTS assay to identify small molecule antagonists of the androgen receptor (AR) signaling pathway using the MDA cell line in the presence of 0.5 nM R1881 - cell viability counter screen (AID 1259242); further: nearly all actives have a fitted effect of over 45% in size; further: potency means the concentration at half of the fitted maximal effect
How it was run: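 Fluorescence from CellTiter-Fluor, which reports protease activity of live cells, was read 30 min after reagent addition to MDA-kb2 cells that had been incubated 16 hr with compound and 0.5 nM R1881.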

[13] = qHTS assay to identify small molecule HDAC inhibitors - cell viability counter screen (AID 1259365); further: series mostly up to about 92 µM; nearly all actives have a fitted effect of over 50% in size
How it was run: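 After overnight seeding at 1,500 cells per well, wild-type HCT-116 cultures took up compounds in DMSO for 2hr at 37 C. Viable cell content came from luminescence with CellTiter-Glo.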

[14] = qHTS assay to identify small molecule agonists or antagonists of the thyroid stimulating hormone receptor (TSHR) signaling pathway - wild type cell line counter screen (AID 1259384; calls by dose curve)
How it was run: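 Wild-type HEK293 cells were plated 18 h at 37 C/5% CO2, pin-dosed with compound plus Ro20-1724 medium, held 30 min at room temperature, then given cAMP-d2 and anti-cAMP-cryptate; fluorescence was read after 1 h. Fifteen concentrations, triplicate.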

[15] = qHTS assay to identify small molecule agonists of the TGF-beta/Smad signaling pathway (AID 1346859; active means well fitted activation curve with a large enough effect in the signal ratio in the repeat runs, not every such curve was filed as active; the % refers to the signal ratio; further: series mostly up to about 77 µM)
How it was run: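 Each well held 4,000 SBE-bla HEK 293T cells incubated overnight before compound addition; 5 hr later the cleavable FRET substrate went on for 2 hr at room temperature, and fluorescence was read at two emissions.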

[16] = target: Cytochrome P450 1A2 (Homo sapiens) (UniProt P05177); assay: Cytochrome P450 Family 1 Subfamily A Member 2 (CYP1A2) small molecule antagonists: luciferase reporter qHTS assay (AID 1671199); further: nearly all actives have a fitted effect of over 50% in size; further: potency means the concentration at half of the fitted maximal effect; on activity change, negative = inhibition: series mostly up to about 120 µM
Sequence of Cytochrome P450 1A2 (Homo sapiens) (P05177 whole entry, looked up): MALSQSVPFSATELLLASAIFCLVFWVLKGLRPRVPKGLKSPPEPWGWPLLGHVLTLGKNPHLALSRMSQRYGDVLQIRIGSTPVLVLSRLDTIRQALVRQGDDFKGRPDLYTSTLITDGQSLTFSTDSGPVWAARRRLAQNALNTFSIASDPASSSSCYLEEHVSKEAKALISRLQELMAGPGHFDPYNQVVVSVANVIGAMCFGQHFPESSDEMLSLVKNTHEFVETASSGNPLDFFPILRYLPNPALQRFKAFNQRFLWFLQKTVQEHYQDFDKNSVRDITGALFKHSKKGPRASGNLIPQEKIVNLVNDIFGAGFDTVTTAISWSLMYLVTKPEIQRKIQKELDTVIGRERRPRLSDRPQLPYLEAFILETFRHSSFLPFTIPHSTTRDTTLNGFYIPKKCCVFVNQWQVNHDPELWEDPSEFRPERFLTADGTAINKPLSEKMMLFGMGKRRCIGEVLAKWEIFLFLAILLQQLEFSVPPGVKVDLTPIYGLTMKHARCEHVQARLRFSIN
How it was run: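 Signal from luciferin formed by CYP1A2 from a proluciferin substrate is read as luminescence, expressed in relative luminescence units. Compounds sit with enzyme 10 min, NADPH-driven reaction runs 1 h, all at room temperature.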

[17] = target: Voltage-gated inwardly rectifying potassium channel KCNH2 (Homo sapiens) (UniProt Q12809); assay: Human Ether-a-go-go-Related Gene (hERG) channel small molecule antagonists: fluorescence cell-based qHTS assay (AID 1671200); further: nearly all actives have a fitted effect of over 50% in size; further: potency means the concentration at half of the fitted maximal effect;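 on activity change, negative = inhibition: hERG-expressing U2OS cells given a thallium stimulus after FluxOR II dye loading; series mostly up to about 77 µM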
Sequence of Voltage-gated inwardly rectifying potassium channel KCNH2 (Homo sapiens) (Q12809 whole entry, looked up): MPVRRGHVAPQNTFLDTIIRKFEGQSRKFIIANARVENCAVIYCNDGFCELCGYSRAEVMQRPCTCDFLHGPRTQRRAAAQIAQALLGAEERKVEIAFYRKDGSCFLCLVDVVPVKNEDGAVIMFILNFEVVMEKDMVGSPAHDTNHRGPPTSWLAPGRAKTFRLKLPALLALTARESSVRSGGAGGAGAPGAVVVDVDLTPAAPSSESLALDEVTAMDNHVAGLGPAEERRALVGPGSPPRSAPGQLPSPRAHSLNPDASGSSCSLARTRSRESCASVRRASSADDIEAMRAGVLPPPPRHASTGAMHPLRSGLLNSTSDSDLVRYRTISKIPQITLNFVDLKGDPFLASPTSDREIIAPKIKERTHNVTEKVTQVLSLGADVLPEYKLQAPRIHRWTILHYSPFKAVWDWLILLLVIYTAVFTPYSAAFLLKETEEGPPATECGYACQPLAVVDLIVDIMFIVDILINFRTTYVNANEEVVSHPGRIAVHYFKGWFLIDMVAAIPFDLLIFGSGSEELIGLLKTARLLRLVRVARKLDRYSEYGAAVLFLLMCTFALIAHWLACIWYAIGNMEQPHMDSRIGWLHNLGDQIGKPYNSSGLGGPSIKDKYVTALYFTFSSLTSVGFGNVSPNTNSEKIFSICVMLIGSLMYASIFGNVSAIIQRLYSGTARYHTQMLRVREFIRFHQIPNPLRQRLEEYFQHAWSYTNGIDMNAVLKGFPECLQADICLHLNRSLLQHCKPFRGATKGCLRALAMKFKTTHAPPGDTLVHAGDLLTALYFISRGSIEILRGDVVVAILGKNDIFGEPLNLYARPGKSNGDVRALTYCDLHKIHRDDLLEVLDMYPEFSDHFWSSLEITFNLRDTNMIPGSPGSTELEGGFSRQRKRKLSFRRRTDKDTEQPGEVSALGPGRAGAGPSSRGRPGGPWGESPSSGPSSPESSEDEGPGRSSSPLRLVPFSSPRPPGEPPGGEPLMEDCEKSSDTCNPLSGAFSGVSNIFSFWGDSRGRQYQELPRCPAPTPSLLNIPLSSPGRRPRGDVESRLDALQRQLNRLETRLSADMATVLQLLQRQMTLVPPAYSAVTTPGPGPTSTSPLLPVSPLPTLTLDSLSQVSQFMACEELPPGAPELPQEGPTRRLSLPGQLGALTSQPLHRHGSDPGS
How it was run: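 Kinetic two-minute fluorescence traces, sampled at 1 s, were collected following thallium stimulus of U2OS cells (1000 per well) that had been cultured overnight at 37 C and loaded with FluxOR II.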

[18] = qHTS assay to identify small molecule antagonists of the sonic hedgehog signaling (Shh) pathway (AID 1259369; calls by dose curve; further: nearly all actives have a fitted effect of over 45% in size; further: potency means the concentration at half of the fitted maximal effect)
How it was run: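 Screening used 3T3Gli1-Luc cells at 2,000 per well, compounds delivered in DMSO, and conditioned medium as agonist stimulus; plates incubated 24hr at 37 C and 5% CO2 before a 30min luciferase step.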

[19] = qHTS assay to identify small molecule agonists of the estrogen related receptor signaling pathway with the pleiotropic PPARgamma coactivator (PGC) from Tox21 10K library (AID 1224842); further: nearly all actives have a fitted effect of over 15% in size
How it was run: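 PGC/ERR reporter cells (NTP line) were seeded 2,000 per well, rested 6 h at 37 C/5% CO2, then pin-dosed with compounds in DMSO for 18 h at 37 C; luciferase read by One-Glo luminescence after 30 min at room temperature.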

[20] = qHTS assay for small molecule agonists of the p53 signaling pathway (AID 651631; calls by dose curve; further: nearly all actives have a fitted effect of over 15% in size; further: potency means the concentration at half of the fitted maximal effect)
How it was run: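 We treat p53RE-bla HCT-116 cells with compounds for 16 h at 37 °C, add LiveBLAzer B/G FRET substrate for 2 h at room temperature, and measure fluorescence intensity.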
On the % scale 0 is the no-effect control and ±100 the full control effect.

O=C1C(I)=CC(=C(c2cc(I)c(O)c(I)c2)c2ccccc2C(=O)O)C=C1I
inactive: Potency [1] | Potency [2] | Potency [3] | Potency [4] | Potency [5] | Potency [6] | outcome [7] | Potency [8] | Potency [9] | Potency [10] | Potency [11] | Potency [12] | outcome [13] | outcome [14] | outcome [15] | Potency [16] | Potency [17]

ClC(Cl)=C(c1ccc(Cl)cc1)c1ccccc1Cl
inactive: Potency [1] | Potency [2] | Potency [3] | Potency [5] | Potency [6] | outcome [7] | Potency [8] | Potency [9] | Potency [10] | Potency [11] | Potency [12] | outcome [13] | Potency [18] | outcome [14] | Potency [16]
active: Potency [17] 21.9 µM

O=C(Nc1ccccc1-c1ccc(Cl)cc1)c1cccnc1Cl
inactive: Potency [1] | Potency [19] | Potency [3] | Potency [6] | outcome [7] | Potency [11] | Potency [12] | outcome [13] | outcome [14] | outcome [15] | Potency [17]
active: Potency [2] 46.3 µM | Potency [5] 41.2 µM | Potency [10] 41.2 µM | Potency [16] 8.42 µM

Oc1c(I)cc(I)cc1I
inactive: Potency [19] | Potency [2] | Potency [3] | Potency [4] | Potency [5] | Potency [6] | outcome [7] | Potency [8] | Potency [9] | Potency [10] | Potency [11] | Potency [12] | outcome [13] | outcome [14] | outcome [15] | Potency [17]
active: Potency [16] 39.9 µM

CO/C=C(/C(=O)OC)c1ccccc1Oc1cc(Oc2ccccc2C#N)ncn1
inactive: Potency [1] | Potency [19] | Potency [2] | Potency [3] | Potency [5] | Potency [8] | Potency [10] | outcome [13] | outcome [14] | Potency [17]
active: Potency [4] 4.9 µM | Potency [12] 24.3 µM | Potency [18] 0.327 µM | Potency [16] 41.4 µM

Cc1c(N)cccc1[N+](=O)[O-]
inactive: Potency [20]

N#Cc1cc([N+](=O)[O-])ccc1N
inactive: Potency [1] | Potency [19] | Potency [2] | Potency [3] | Potency [4] | Potency [5] | Potency [6] | outcome [7] | Potency [8] | Potency [9] | Potency [10] | Potency [11] | Potency [12] | outcome [13] | outcome [14] | outcome [15] | Potency [17]
active: Potency [16] 35.6 µM

O=C(c1ccccc1)C(Cl)Cl
active: Potency [4] 34.7 µM | Potency [18] 30.6 µM | Potency [16] 31.7 µM
inactive: Potency [19] | Potency [2] | Potency [3] | Potency [5] | Potency [6] | outcome [7] | Potency [8] | Potency [9] | Potency [10] | Potency [11] | Potency [12]

ClC1=C(Cl)[C@]2(Cl)[C@@H]3[C@@H](Cl)[C@H]4O[C@H]4[C@@H]3C1(Cl)C2(Cl)Cl
active: Potency [4] 54.9 µM | Potency [18] 48.6 µM | Potency [17] 54.9 µM
inactive: Potency [1] | Potency [19] | Potency [2] | outcome [7] | Potency [9] | Potency [11] | Potency [12] | outcome [13] | outcome [15] | Potency [16]

C[C@]12CC[C@@H](O)C[C@@H]1CC[C@@H]1[C@@H]2CC[C@]2(C)C(=O)CC[C@@H]12
inactive: Potency [2] | Potency [3] | Potency [5] | Potency [6] | outcome [7] | Potency [8] | Potency [10] | Potency [11] | Potency [12] | outcome [13] | outcome [15] | Potency [17]
active: Potency [4] 49 µM | Potency [9] 34.7 µM | Potency [18] 19.3 µM

Cc1ccc2nc3sc(=O)sc3nc2c1
inactive: activity, negative = inhibition [1] 67.8% [at 19 µM] | cytotoxicity [2] -0.433% [at 15.8 µM] | activity change, negative = cytotoxic [3] -11.2% [at 15.8 µM] | cytotoxicity increase [4] -10.2% [at 15.8 µM] | cytotoxicity increase [5] -9.02% [at 15.8 µM] | activity change, negative = cytotoxic [6] -8.61% [at 15.8 µM] | activity change, negative = cytotoxicity [7] -3.58% [at 15.8 µM] | activity change [8] -2.03% [at 15.8 µM, stronger effect = higher value] | activity change, negative = cytotoxicity [9] 15.7% [at 15.8 µM] | cytotoxicity increase [10] -5.93% [at 15.8 µM] | activity change, negative = cytotoxicity [11] 1.06% [at 19 µM] | viability change, negative = cytotoxic [12] -14.8% [at 19 µM] | activity change, negative = cytotoxicity [13] 4.09% [at 19 µM] | activity change, negative = inhibition [18] -28.1% [at 19 µM] | cAMP activity change [14] 3.67% [at 18.9 µM] | activation [15] -3.69% [at 15.8 µM] | activity change, negative = inhibition [17] 2.68% [at 15.8 µM]
active: Potency [16] 13.5 µM

Nc1ccc([N+](=O)[O-])cc1
active: Potency [4] 38.9 µM | Potency [10] 43.6 µM | Potency [18] 27.3 µM | Potency [16] 39.9 µM
inactive: Potency [1] | Potency [2] | Potency [3] | Potency [6] | outcome [7] | Potency [9] | outcome [13] | outcome [14] | outcome [15]

O=[N+]([O-])c1c(Cl)c(Cl)cc(Cl)c1Cl
active: Potency [4] 49 µM | Potency [8] 49 µM | Potency [16] 4.8 µM
inactive: Potency [19] | Potency [3] | Potency [6] | outcome [7] | Potency [9] | Potency [10] | Potency [11] | Potency [12] | outcome [13] | Potency [18] | outcome [14] | Potency [17]

CC(c1ccccc1)(c1ccc(O)cc1)c1ccc(O)cc1
inactive: Potency [19] | Potency [2] | Potency [3] | Potency [6] | Potency [9] | Potency [11] | Potency [12] | outcome [13] | outcome [14] | outcome [15] | Potency [16] | Potency [17]
active: Potency [18] 21.7 µM

COc1ccc(C(c2ccc(OC)cc2)C(Cl)(Cl)Cl)cc1
active: Potency [20] 30.6 µM | Potency [18] 21.6 µM | Potency [16] 25 µM
inactive: Potency [1] | Potency [19] | Potency [2] | Potency [3] | Potency [4] | Potency [5] | outcome [7] | Potency [8] | Potency [9] | Potency [10] | Potency [11] | Potency [12] | outcome [13] | outcome [14] | outcome [15]

CCN(CC)C(=O)Cl
inactive: Potency [1] | Potency [19] | Potency [2] | Potency [3] | Potency [4] | Potency [5] | Potency [6] | outcome [7] | Potency [8] | Potency [9] | Potency [10] | Potency [11] | Potency [12] | outcome [13] | Potency [18] | outcome [14] | outcome [15] | Potency [16] | Potency [17]

Cc1cc(C(C)(C)c2ccc(O)c(C)c2)ccc1O
active: Potency [20] 13 µM | Potency [18] 16.4 µM | Potency [16] 33.9 µM
inactive: Potency [1] | Potency [19] | Potency [2] | Potency [3] | Potency [5] | Potency [6] | outcome [7] | Potency [9] | Potency [10] | Potency [11] | outcome [13] | outcome [14] | outcome [15]

— PubChem BioAssay (Tox21)
